High-throughput results from PubChem BioAssay.
An excerpt weighted towards active compounds, which were near 9.6% of everything screened.
HCT116 bCat-KO: beta-catenin-lacking colon tumor cell growth suppression. HCT116 beta-catenin knockout viability, CellTiter-Glo, 60 h; stronger effect = lower value. 1.5% of 140,000 active. viability, % at 10 µM;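 active = viability at or under a set limit, the compound median less 4 SD, cut at about 6% in these data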;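 note: 0% = Hyamine 1622 control at 20 µM and 100% = untreated cell control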
INS promoter inh: TRM-6 insulin promoter activity inhibition. inhibition, % at 2 µM. 0.9% of 130,000 active. AID 1273. TRM-6 cells (human fetal islet line), insulin promoter-eGFP reporter, imaging; reporter expression induced with tamoxifen;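 active = inhibition above the mean plus 3 SD, with well images judged a real hit on visual review, cut at about 60% in these data, passing the limit was not always enough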
PTEN del growth: PTEN-deleted cell growth suppression; HCT116 PTEN-null viability, CellTiter-Glo, 60 h; stronger effect = lower value; viability, % at 10 µM; 1.2% of 140,000 active; AID 827;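 active = viability at or below a set limit, 4 SD under the median of all tested compounds, cut at about 3.7% in these data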;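 note: PTEN knockout HCT116 line with beta catenin targeted HCT116 as companion control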
Ins promoter up: MIN6 insulin promoter up-regulation; MIN6 insulin promoter-GFP reporter, high-content imaging; stronger effect = higher value; z-score at 5 µM; 0.3% of 190,000 active;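 active = z-score above 3 at 5 µM with at least 500 cells counted in the well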
Lmaj promast: Leishmania major promastigote growth inhibition | AID 1063 | inhibition, % at 10 µM | 9% of 200,000 active | Leishmania major promastigotes, resazurin fluorescence viability; in the data active = inhibition above about 50%;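 note: promastigotes grown with compound for 44 hours at 28 °C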
Autophagy mod: alters autophagy in cells; MEF GFP-LC3 puncta imaging; test concentration mostly 10 µM; calls only at 10 µM (by protocol); 0.98% of 190,000 active;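 active = percentage of spot-positive cells more than 3 SD above its plate mean, without a fluorescence outlier flag or 80% toxicity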;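 note: spot-positive cell cutoff set from DMSO-treated cells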
The depositor's hits bear a star; i = inactive; . = no result given; + = active, no number.

SMILES | HCT116 bCat-KO | INS promoter inh | PTEN del growth | Ins promoter up | Lmaj promast | Autophagy mod
Fc1ccc(N2CCN(Cc3cnc(N4CCOCC4)s3)CC2)cc1 | . | . | . | -0.47 | 63.6* | i
CCn1nc(C(=O)NNC(=O)COc2ccccc2C)c2ccccc2c1=O | 87.1 | . | 93.5 | -0.21 | -3.8 | i
OCC1(Cc2ccc(Cl)cc2)CCN(CC2CC=CCC2)CC1 (stereo unspecified) | . | . | . | 0.93 | 87.4* | i
Cc1ccc(NC(=O)Cc2ccc(-n3cccc3)cc2)c(C)c1 | 97.8 | 8.0 | 94.0 | 0.04 | 38.7 | i
Cc1cc(NC(=O)CCCC(=O)OCC(F)(F)C(F)F)cc(C)c1C(=O)O | 98.9 | 14.3 | 101.5 | . | -1.6 | i
O=C(N/N=C/c1cc([N+](=O)[O-])ccc1N1CCNCC1)c1ccc([N+](=O)[O-])cc1 | 1.6* | -54.5 | 1.1* | . | 86.2* | i
CC1=C(C(=O)Nc2ccccn2)C(c2ccc(Cl)cc2)NC(=S)N1 (stereo unspecified) | . | -42.9 | . | 0.39 | 11.0 | i
CCOC(=O)N1CCN(C(=O)CC(C(=O)N2CCc3ccccc32)n2ccnc2)CC1 (stereo unspecified) | 79.7 | . | 77.7 | 1.37 | 83.4* | i
OCCC1CN(Cc2c(F)cccc2Cl)CCN1C1CCCCC1 (stereo unspecified) | . | . | . | -0.39 | 52.8* | i
NC(=O)c1ccccc1N/C=C/C(=O)c1ccco1 | 63.5 | 14.3 | 70.7 | -0.01 | -1.0 | i
Cc1ccc2nc(NC(=O)c3ccccn3)sc2c1 | . | . | . | -1.18 | 98.1* | i
COc1ccc(-c2ccc(-c3nnn(CC(C)=O)n3)cc2)cc1 | 93.8 | -35.1 | 90.4 | 0.28 | 0.5 | i
COc1ccc([N+](=O)[O-])cc1N(CC(=O)NCC1CCCO1)S(C)(=O)=O (stereo unspecified) | 93.8 | -10.5 | 99.9 | -0.05 | 58.0* | i
O=C1CCC(=O)N1OCCCOc1ccc(Br)cc1Cl | 95.5 | 44.4 | 94.4 | . | 8.1 | i
COc1ccccc1CN1C(=O)[C@@H]2C(CCC(N)=O)NC3(C(=O)Nc4c3ccc(Cl)c4C)[C@@H]2C1=O (stereo partly specified) | 94.5 | 71.4* | 94.0 | -0.13 | -1.7 | i
OCCNCCOc1ccccc1-c1ccccc1 | 94.0 | -57.1 | 92.0 | -0.91 | 1.1 | i
C=CCNC(=O)c1c2c(nc3ccccc13)-c1ccccc1CC2 | 93.7 | -18.2 | 79.7 | 4.54* | 0.3 | i
CC(C)N1C(=O)S/C(=C/c2ccc(Sc3nc4ccccc4[nH]3)o2)C1=O | 11.2 | -37.8 | 17.6 | -0.26 | 83.2* | i
COc1ccc(-c2[nH]ncc2Oc2ccccc2OC)c(O)c1 | 81.9 | -100.0 | 91.3 | 0.13 | 5.1 | i
O=C1c2ccccc2-c2ccc(C(=O)N3CCCCC3)cc21 | . | -38.5 | . | . | -3.9 | i
COC(=O)c1sccc1-c1ccc(C(=O)Nc2ccccc2)o1 | 93.9 | -14.6 | 87.3 | . | 4.0 | i
O=C(Nc1ccn(Cc2ccccc2F)n1)c1ccc(COc2ccccc2Cl)cc1 | 5.9* | 42.9 | 17.0 | -0.3 | 15.0 | i
CC(=O)c1ccc(NC(=O)N2CCN(c3cccc(Cl)c3)CC2)cc1 | 108.9 | 9.5 | 92.9 | 0.05 | 58.8* | i
CNCCCCOc1ccccc1-c1ccccc1 | 64.7 | -6.5 | 55.1 | -0.07 | 39.1 | i
CCC(NC(=O)c1ccc([N+](=O)[O-])cc1[N+](=O)[O-])c1ccccc1 (stereo unspecified) | 92.4 | -80.0 | 89.2 | . | 91.8* | i
SMILES | HCT116 bCat-KO | INS promoter inh | PTEN del growth | Ins promoter up | Lmaj promast | Autophagy mod
OCCN1CCN(c2nc3ccccc3nc2-c2ccccc2)CC1 | . | -57.1 | . | -0.58 | 4.6 | i
CC(=O)Nc1cccc(-c2csc(Nc3cc(C)ccn3)n2)c1 | 31.5 | . | 35.0 | 0.24 | 27.1 | i
COC(=O)c1cc(=O)n(Cc2ccccc2)c(=NCc2ccccc2)s1 | . | . | . | -0.69 | -7.0 | i
O=C(CSCc1cnn(-c2ccccc2)c1-n1cccc1)NCc1cccs1 | 101.0 | 7.1 | 91.4 | 0.94 | -2.2 | i
CCn1c(C)nc2cc(C(=O)NNC(=S)NC(=O)c3ccc(OC)cc3)ccc21 | . | . | . | -0.56 | 94.3* | i
COC(=O)c1cc(=O)n(CCc2ccccc2)c(=Nc2ccc(F)cc2)s1 | 10.0 | . | 7.7 | -0.56 | 90.3* | .
CC1(C)CC1C(=O)Nc1ccc([N+](=O)[O-])cc1Br (stereo unspecified) | 91.3 | 35.3 | 81.2 | 0 | -3.9 | i
Cc1ccc(Nc2nc(-c3c(C)nc4ncccn34)cs2)cc1 | 20.8 | -53.6 | 15.4 | . | 60.2* | i
CCCn1c(SCC(=O)c2c(C)[nH]c(C)c2C(=O)OCC)nc2ccccc21 | 89.7 | 2.7 | 90.4 | -0.86 | 63.5* | i
CCCC(C(=O)NC1CCCCC1)N(Cc1ccco1)C(=O)CNS(=O)(=O)c1ccccc1 (stereo unspecified) | 92.6 | -77.4 | 89.2 | -0.89 | 62.6* | i
N=c1c2c(ncn1CCN1CCOCC1)Oc1ccc3ccccc3c1C2c1ccccc1 (stereo unspecified) | 1.4* | 28.1 | 1.3* | -0.99 | 99.2* | i
CCCCCC(=O)O[C@]1(C(C)=O)CC[C@H]2[C@@H]3CCC4=CC(=O)CC[C@]4(C)[C@H]3CC[C@@]21C | 4.8* | 42.9 | 6.8 | . | 34.0 | i
COc1ccc(N(C(=O)CCl)C(C(=O)NCCc2ccccc2)c2cccs2)cc1Cl (stereo unspecified) | 1.8* | -257.1 | 0.9* | -1.56 | 100.4* | i
CC12CCC(C(N)=O)(c3nc4ccccc4nc31)C2(C)C (stereo unspecified) | 96.4 | 26.3 | 100.2 | 0.49 | -0.1 | i
C=CCc1c(C)[nH]c2c(OC)cccc2c1=S | . | . | . | -1 | 76.2* | i
CS(=O)(=O)n1nc(OC(=O)c2cccc3ccccc23)cc1N | 78.2 | 28.6 | 87.1 | 0.8 | -6.0 | i
CCOC(=O)CCNCC1COc2ccccc2O1 (stereo unspecified) | 92.8 | -9.1 | 100.8 | 1 | 13.5 | i
CN(C)/C=C/c1c([N+](=O)[O-])c2ccc(O)cc2n1-c1ccccc1 | . | . | . | -2.08 | . | .
CN1C(=O)C(CC(=O)Nc2ccc3c(c2)Cc2ccccc2-3)N(C)C1=O (stereo unspecified) | 94.8 | -307.7 | 94.7 | 0.31 | 1.0 | i
O=C(NNc1ccc(C2CCCCC2)cc1)C(O)(c1ccccc1)c1cccs1 (stereo unspecified) | 72.4 | -6.5 | 58.2 | -0.68 | 99.1* | i
Cn1c(CN2CCN(C(=O)c3ccccc3Cl)CC2)nc2cc([N+](=O)[O-])ccc21 | 94.2 | 41.5 | 86.8 | -0.03 | -4.0 | i
Oc1ccc(-c2csc(Nc3ncccn3)n2)cc1 | . | . | . | 0 | 2.9 | i
CCOC(=O)c1cccc(-n2c(C)cc(C=O)c2C)c1 | 87.3 | -26.1 | 86.0 | -0.06 | -0.3 | i
CCOC(=O)c1cnc(-n2[nH]c(C)c(Cc3ccccc3)c2=O)[nH]c1=O | . | -6.7 | . | -0.96 | -0.8 | i
CN(Cc1ccccc1)C(=O)NC1CCCCC1 | 98.6 | -305.0 | 98.0 | . | 0.4 | i
O=C(CC(C(=O)N1CCc2ccccc21)n1ccnc1)NCc1ccccc1 (stereo unspecified) | 94.7 | -16.1 | 100.8 | . | 100.1* | i
COc1cc(OC)c(NS(=O)(=O)c2coc(C(N)=O)c2)cc1Cl | 94.5 | . | 83.1 | -0.14 | 1.6 | i
